Laboratory results from ChEMBL document CHEMBL3988442, “University of Dundee, Small-Polar-MMV Screening Library” (2021).
Among all 48,000 compounds or so, about 13,000 (27%) showed an effect of 50% or more. Some of the results follow.

Test system: Wolbachia pipientis
Assay: Anti-Wolbachia Cell-Based Screen
Assay type: functional
Design: scale not given: in the data most compounds retested in dose-response had high values
Settings: 5 µM

Row | Structure (SMILES) | Percent Effect [%]
1 | COCC1COCCC12CCN(C(=O)CCc1ccccc1)CC2 (configuration not stated) | -6.521
2 | COC(=O)CCNC(=O)C1CC(=O)N(C2CCCC2)C1 (configuration not stated) | -11.01
3 | COc1ccc(CN(CCC#N)CCN2CCOCC2)c(OC)c1 | 118.6
4 | Cn1cc(C(=O)N2CCN(c3ccc(F)cc3)CC2)ccc1=O | 27.16
5 | Cc1cc(C(=O)NCCc2cn3nc(C)sc3n2)c(C)o1 | -4.861
6 | NC(=O)C1CCN(Cc2ccc(S(=O)(=O)N3CCCC3)o2)CC1 | -8.364
7 | COc1cccc(CNc2nc(O)cc(C3CC(=O)N(C)C3)n2)c1 (configuration not stated) | -3.669
8 | Cc1cccc(SC2CCN(Cc3nc(CC4CC4)no3)CC2)c1 | -16.83
9 | O=C(OCc1ccccc1)C1CCCN1Cc1nc(C2CC2)no1 (configuration not stated) | 13.28
10 | Cc1nc(C)n(CC2CCCN2Cc2ncc(-c3ccccc3)o2)n1 (configuration not stated) | 119.8
11 | CS(=O)(=O)N1CCOC2(CCCN(c3ncc(F)cn3)C2)C1 (configuration not stated) | 0.4401
12 | CCn1ncc(CN2CCc3nc(-c4cccnc4)nc(O)c3C2)c1C | 89.32
13 | CCn1c(C)nnc1CN(C)C1CCN(CCS(=O)(=O)CC)C1 (configuration not stated) | 144.9
14 | Cn1cc(C(=O)NC[C@@H]2OC[C@H]3CN(Cc4ccco4)CC[C@H]32)cn1.O=C(O)C(F)(F)F | 1.243
15 | Cc1csc(C(C#N)C(=O)NCc2ccccc2)n1 (configuration not stated) | 0.1394
16 | O=C1CC(c2ccsc2)c2sc(C(=O)O)c(-c3ccccc3)c2N1 (configuration not stated) | 15.35
17 | CN(C)CCn1cc(NC(=O)NC(C)(C)c2nccs2)cn1 | -14.78
18 | CCOc1c(Br)cc(/C=C/c2ncc(C(=O)O)s2)cc1OC | 109.6
19 | CC(C)c1noc(CN(CCC2CCCCC2)CC(N)=O)n1 | 116.2
20 | CS(=O)(=O)CC(=O)N1C[C@@H]2COC[C@]2(c2nnc(C3CC3)o2)C1 | -25.79
21 | O=C(c1cc(C2CC2)[nH]n1)N1CCN(Cc2ccncc2)CC1 | 106.7

Row | Structure (SMILES) | Percent Effect [%]
22 | O=C(NCCN1CCOCC1)c1cc(COc2ccccc2F)[nH]n1 | -10.47
23 | O=C(NC1CCCN(c2ccccc2F)C1)c1ccon1 (configuration not stated) | 18.57
24 | COc1cccc(N2CCN(C(=O)CCO)CC2=O)c1 | 0.6756
25 | CCc1nc(CN2CCCN(C(=O)CC3CCCC3)CC2)cs1 | -10.08
26 | Cc1nc[nH]c1CN1CCCn2nc(CN3CCC(F)(F)CC3)cc2C1 | 5.091
27 | CN(C)CC1(O)CCN(C(=O)c2cnc(-c3ccccn3)nc2)C1 (configuration not stated) | -10.46
28 | COCCc1noc(CN(C)C(=O)C2COc3ccccc3C2)n1 (configuration not stated) | -1.856
29 | CCN(C)c1ncnc2c1CCN(CC1CCOC1)CC2.O=C(O)C(F)(F)F (configuration not stated) | -11.17
30 | Cc1nc(C)n(CC2CCCN2Cc2nc(C3CC3)no2)n1 (configuration not stated) | 2.651
31 | COc1ccc(C(=O)NCC(C)(O)CCc2ccccc2)cc1 (configuration not stated) | -2.442
32 | Cc1cc(C(=O)N2C[C@H]3CC[C@@H]2CN(C(=O)c2ccncc2)C3)cs1 | -9.465
33 | CC(=O)N1CCC(c2cnc(NC3CCOCC3)cn2)CC1 | 89.11
34 | Cc1cc(N2CCC(Cc3cccnc3)C2)ncn1 (configuration not stated) | 84.65
35 | CC(C)C(=O)Nc1cc(C(C)(C)C)nn1-c1ccccn1 | 3.907
36 | CN(C)C(=O)CN1CCCC(CCCc2ccccn2)(C(N)=O)C1 (configuration not stated) | 83.83
37 | COc1cccc(-n2c(C)cc(C(=O)NS(C)(=O)=O)c2C)c1 | -4.667
38 | CC(C)CCNC(=O)c1cccnc1Oc1cccnc1 | 3.255
39 | CCn1cc(C(=O)N2CCCC3(CCC(=O)N(CCC(C)C)C3)C2)cn1 (configuration not stated) | 12.9
40 | CCn1c(=O)c2sccc2n(CC(=O)Nc2cccc(Cl)c2)c1=O | 148.7
41 | Cc1ccc(C(=O)NCCCS(C)(=O)=O)c(=O)[nH]1 | 0.8619
42 | CCc1noc(C)c1C(=O)NCc1cc[nH]n1 | -9.348

Row | Structure (SMILES) | Percent Effect [%]
43 | Cc1ccc(Nc2ncnc3c2CCN(CC2CCOC2)CC3)cc1.O=C(O)C(F)(F)F (configuration not stated) | -7.327
44 | O=C(c1ccc(Cn2cccc2)cc1)N1CCN(CCO)CC1 | 94.5
45 | Fc1ccc(-c2nnc(CNC3CCc4ncnn4C3)o2)cc1 (configuration not stated) | -10.58
46 | Cc1cccc(C2(CNC(=O)C(C)NC(N)=O)CCCC2)c1 (configuration not stated) | -11.64
47 | N#CCSCCCN1CCCN(C(=O)c2ccccc2)CC1 | 13.73
48 | Cc1nc(C)n(CC2CCCN2Cc2nc(-c3cccs3)no2)n1 (configuration not stated) | -9.424
49 | CC(=O)Nn1ccc2c(nnc3c(-c4ccccc4)cnn32)c1=O | 95.62
50 | COc1cccc2c1OCC(Cc1cnc(N)c(C)c1)C2 (configuration not stated) | 43.69
51 | Cc1cccc(COc2ccc(C(C)NC(=O)CNC(N)=O)cc2)c1 (configuration not stated) | 98.3
52 | CCc1nc(CN2CCCC(NCc3nc4cccnc4[nH]3)C2)no1 (configuration not stated) | -2.824
53 | Cc1cccc(S(=O)(=O)NC2CCN(CC(F)(F)F)C2)c1 (configuration not stated) | -3.118
54 | O=C(NCCCF)Nc1ccc2nc(N3CCOCC3)oc2c1 | 0.7918
55 | c1ccc2c(c1)COC1(CCCC1)N2 | 105.5
56 | O=C(O)c1ccc(F)c(S(=O)(=O)Nc2c(F)cccc2-n2cccn2)c1 | -5.743
57 | Cc1ncc(S(C)(=O)=O)c(C2CCCNC2)n1 (configuration not stated) | 6.84
58 | O=C(CN1CCCC(c2ccn[nH]2)C1)Nc1nc2c(s1)CCCC2 (configuration not stated) | 3.48
59 | CCC(CC)C(=O)NCC1(NC(C)c2ccccc2)CCOCC1 (configuration not stated) | -13.17
60 | Cc1cnn(CCNCc2ccc(OCC(N)=O)cc2)c1 | -9.498
61 | CN(C)C(=O)[C@H]1C[C@H]2OCC[C@H]2N(Cc2ccc3c(c2)OCO3)C1.O=C(O)C(F)(F)F | 0.2139
62 | Cc1cccc(N2CCC(N3CCCC4(CN(C)C(=O)O4)C3)CC2)c1C (configuration not stated) | 11.85
